# Test results reported in ChEMBL document CHEMBL3433997, “St. Jude Leishmania screening dataset” (2016).
# Biological target: Solute carrier family 2, facilitated glucose transporter member 1 (Homo sapiens) (UniProt P11166)
# Test: ST_JUDE_LEISH: Cytotoxicity at 2uM final concentration against transgenic Leishmania Mexicana promastigotes LmGLUT1 that are glucose transport deficient and complemented with the human glucose transporter GLUT1. Activity is measured by DNA content using SYBR green in vitro
# Type: functional
# Solute carrier family 2, facilitated glucose transporter member 1 (Homo sapiens), sequence (P11166 whole entry): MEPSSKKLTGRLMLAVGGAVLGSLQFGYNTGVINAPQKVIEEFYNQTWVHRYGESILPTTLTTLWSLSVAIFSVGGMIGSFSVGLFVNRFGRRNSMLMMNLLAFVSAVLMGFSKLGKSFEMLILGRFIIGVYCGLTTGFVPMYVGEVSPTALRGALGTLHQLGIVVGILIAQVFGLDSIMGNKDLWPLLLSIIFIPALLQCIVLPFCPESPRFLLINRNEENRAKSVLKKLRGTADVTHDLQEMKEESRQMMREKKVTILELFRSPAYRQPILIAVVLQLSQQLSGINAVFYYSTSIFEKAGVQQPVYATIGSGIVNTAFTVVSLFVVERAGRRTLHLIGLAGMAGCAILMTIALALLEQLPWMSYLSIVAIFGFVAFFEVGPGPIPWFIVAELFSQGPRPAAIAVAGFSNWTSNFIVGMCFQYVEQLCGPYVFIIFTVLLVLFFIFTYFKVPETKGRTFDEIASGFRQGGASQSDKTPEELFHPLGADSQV
row,Compound,inhibition [%]
1,O=C(Nc1cc(Cl)cc(Cl)c1)Nc1ccnc2ccccc12,2.68
2,CN(C)CCOc1ccc2c(=O)cc(CCc3cccc(F)c3F)n(CC(=O)N(C)Cc3ccc(-c4ccc(C(F)(F)F)cc4)cc3)c2c1,-1.05
3,Cc1csc(-c2nonc2NC(=O)COc2ccccc2C(C)C)n1,2.07
4,CCOC(=O)c1c[nH]c2c(sc3cc(OC)ccc32)c1=O,-0.83
5,COc1cc(-c2nc(-c3ccccc3)c(-c3ccccc3)[nH]2)ccc1OCCN(C)C,1.69
6,Cc1ccccc1C1CCN(C2CCC(NC(=O)/C=C/c3cccc(F)c3F)CC2)CC1 (stereo not given),5.69
7,OCC1CCN(Cc2ccc(-c3ccc(-c4nc5ccccc5[nH]4)cc3)cc2)CC1,6.11
8,CNS(=O)(=O)c1ccc2c(c1)nc(C1CCN(CC3CCC(NC(=O)/C=C/c4ccc(Cl)c(Cl)c4)CC3)CC1)n2C (stereo not given),11.9
9,Cc1cc(N)c2cc(NC(=O)/C=C/c3ccccc3Cl)ccc2n1,-4.75
10,Nc1cc(-c2cccc(Cl)c2)nn1-c1ccnc2cc(Cl)ccc12,-0.77
11,CCCCCCCN(Cc1ccc(OC(C)(C)C(=O)OCC)cc1)C(=O)Nc1ccccc1OCC,-0.85
12,OC(c1ccccc1)C1CN(CCc2ccccc2)CCC1(O)c1ccccc1 (stereo not given),0.73
13,COc1ccc2nc(-c3ccccc3)cc(NCCN(C)C)c2c1,8.41
14,CC(C)C[C@@H](/C=N/N1CCNC1=O)NC(=O)[C@H](CC(C)C)NC(=O)c1ccc(OCCN2CCOCC2)cc1,0.84
15,O=C(NC1CCCCC1)N(CCCn1ccnc1)Cc1csc(-c2ccc(CNCc3ccccc3)cc2)n1,0.1
